Screening data (PubChem)
Only some compounds are listed: those with a hit (about 10% of all), similar ones and a draw of the others.
NIH3T3 tox: cytotoxic compounds in NIH 3T3 cells | NIH 3T3 viability, CellTiter-Glo ATP luminescence, 48-72 h | Potency, µM (doses to about 96.7 µM), without a hit: at the top dose activity change, negative = cytotoxicity, actives largely listed as inhibitors | 4.3% of 94,000 active | AID 1345082; also: % is scaled to controls: 0 for no effect and ±100 for the full control effect; nearly all actives have a fitted effect of over 55% in size
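Cells were seeded at 400 per well, treated with pin-transferred compound, and kept 48 or 72 hr at 37 °C before CellTiter-Glo addition and luminescence imaging of cellular ATP.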
HEK cytotox: kills HEK 293 cells. HEK 293 viability, ATP luminescence (CellTiter-Glo), 48-72 h. Potency, µM (highest dose often 115 µM), for the others: top-dose activity change, negative = cytotoxicity, most hits filed as inhibitors. 6.6% of 94,000 active. AID 1345083; also: % is scaled to controls: 0 for no effect and ±100 for the full control effect; nearly all actives have a fitted effect of over 60% in size
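CellTiter-Glo luminescence (cellular ATP) was read after 48 or 72 hr of compound exposure at 37 degree Celsius. Cells were HEK 293 plated at 250 cells/well.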
NPR1 antag: blocks ANP-stimulated signaling of human Npr1 receptor | P16066 | HEK293 hNpr1 GloSensor cGMP, ANP-stimulated luminescence | Potency, µM (series often up to 46.3 µM), for the others: at the top dose activity change, negative = inhibition, hits mostly inhibitors | 1.6% of 76,000 active | AID 1347048; calls by dose curve; also: % is scaled to controls: 0 for no effect and ±100 for the full control effect; nearly all actives have a fitted effect of over 60% in size
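HEK293 cells stably expressing human Npr1 and cGMP GloSensor pGS-40F, loaded 2 h with 2% GloSensor reagent, given compound 30 min at room temperature. Luminescence read before and 20 min after 0.1 nM hNppA.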
GPT2 inhibitor: blocks human glutamate pyruvate transaminase 2 | Q8TD30 | Recombinant GPT2, coupled pyruvate oxidase/HRP Amplex Red fluorescence | Potency, µM (top dose mostly 57.7 µM), for inactives: at the top dose activity change, negative = inhibition, actives largely listed as inhibitors | 0.25% of 100,000 active | AID 1671188; also: % is scaled to controls: 0 for no effect and ±100 for the full control effect; nearly all actives have a fitted effect of over 60% in size
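Inhibition is scored from Amplex Red fluorescence generated when pyruvate oxidase and HRP act on pyruvate released by GPT2. Reactions contain 10ng/uL enzyme, 250uM a-KG and 2mM L-alanine and run 30 min at room temperature.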
FLuc inh-1: inhibitors of firefly (Photinus pyralis) luciferase; purified P. pyralis luciferase, luminescence, biochemical; AID 1347043; Potency, µM (highest dose often 115 µM), most hits filed as inhibitors; 2.5% of 76,000 active; also: % is scaled to controls: 0 for no effect and ±100 for the full control effect; nearly all actives have a fitted effect of over 65% in size
Target sequence (P08659 whole entry, looked up): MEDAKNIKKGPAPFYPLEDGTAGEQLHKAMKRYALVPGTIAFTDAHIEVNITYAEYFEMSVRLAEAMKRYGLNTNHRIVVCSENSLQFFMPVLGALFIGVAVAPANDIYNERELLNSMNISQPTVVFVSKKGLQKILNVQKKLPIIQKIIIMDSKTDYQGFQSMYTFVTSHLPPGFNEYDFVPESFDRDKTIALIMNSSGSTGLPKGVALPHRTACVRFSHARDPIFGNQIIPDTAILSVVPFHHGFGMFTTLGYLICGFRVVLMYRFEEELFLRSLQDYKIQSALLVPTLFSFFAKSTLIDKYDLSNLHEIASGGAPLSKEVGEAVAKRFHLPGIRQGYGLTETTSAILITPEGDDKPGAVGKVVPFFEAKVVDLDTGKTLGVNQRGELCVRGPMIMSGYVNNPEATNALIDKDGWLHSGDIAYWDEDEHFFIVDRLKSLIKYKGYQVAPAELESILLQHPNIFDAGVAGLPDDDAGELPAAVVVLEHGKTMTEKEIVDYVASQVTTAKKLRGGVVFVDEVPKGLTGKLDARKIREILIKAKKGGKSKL
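Biochemical qHTS: compound (6-point titration) added to 10uM D-luciferin plus 10uM ATP in Tris acetate pH 7.5 buffer with Mg, Tween-20 and BSA, then purified enzyme at 10nM; light output imaged.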
FLuc SDR -ATP: binders stabilizing firefly luciferase, without ATP. shares compounds with FLuc inh-1. Purified FLuc-C-HiBiT, Nano-Glo HiBiT luminescence, no ATP. Potency, µM (titrated, usually from 32.7 µM), without a hit: at the top dose activation (signal gain), usual class: activators. 7.8% of 1,300 active; also: nearly all actives have a fitted effect of over 55% in size
FLuc SDR ATP: stabilizes firefly luciferase with ATP present | AID 1963319 | purified FLuc-C-HiBiT + ATP, HiBiT complementation luminescence | 8.7% of 1,300 active | Potency, µM (highest dose often 32.7 µM), without a hit: top-dose activation (gain of signal), hits mostly activators | shares compounds with FLuc inh-1;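 also: signal reports ligand binding via conformational change of the enzyme rather than luciferase catalysis; % of control where 0% means no effect; nearly all actives have a fitted effect of over 55% in size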
FLuc inh-2: firefly luciferase enzyme inhibition; shares compounds with FLuc inh-1; purified FLuc-C-HiBiT enzyme, luciferin luminescence; Potency, µM (doses to about 32.7 µM), for the others: at the highest dose activity change, negative = inhibition, actives largely listed as inhibitors; 42% of 1,300 active; also: % is scaled to controls: 0 for no effect and ±100 for the full control effect; nearly all actives have a fitted effect of over 70% in size
* marks the source's active call; other numbers are inactive results; i = inactive; ? = inconclusive; / = not tested or not shown; [ ] = another dose, or the depositor's remark. Unless noted, calls follow the shape of the dose curve; as a rule, active = well fitted curve in the direction sought with a large enough effect; inconclusive = small, poorly fitted or top-dose-only effect, or another doubt; inactive = no such curve, though single readings can be large; an effect the other way counts as inactive or inconclusive. Potency is read from the fitted curve at half-maximal effect.

SMILES | NIH3T3 tox | HEK cytotox | NPR1 antag | GPT2 inhibitor | FLuc inh-1 | FLuc SDR -ATP | FLuc SDR ATP | FLuc inh-2
Cc1cc(-c2cc3c(cn2)CN(Cc2cccs2)CCN3)ccn1 | ? | 89.1µM* | -21.3%[70.6 µM] | -3.8%[88.5 µM] | 6.31µM* | 32.3%[49.3 µM] | ? | 11.4µM*
Cc1nn(-c2ccccc2)c2c1C(C1CC1)N(C1CCN(Cc3cccc(F)c3)CC1)C2=O (centres undefined) | -23.3% | ? | / | / | / | / | / | /
CN(C)c1ccc(-c2nc3ccccn3c2Nc2ccc3c(c2)OCCO3)cc1 | / | / | / | / | / | 18.9% | 13.3% | 11.1µM*
COc1ccc(C(=O)N2CCCC2c2nn(C)c(=O)n2Cc2ccccc2)cc1F (centres undefined) | 3.2% | i | / | -15.5% | / | / | / | /
CN1Cc2ccc(C(=O)NCCOc3ccccc3)cc2OCC1=O | / | / | / | / | / | 18.8%[49.3 µM] | ? | ?
O=C(Nc1cc(-c2nc3ccccc3s2)ccc1Cl)c1cc2ccccc2o1 | / | / | / | / | / | 15.2% | 11.0% | -1.2%
O=c1[nH]c(C2CCN(Cc3ccccc3C(F)(F)F)CC2)nn1Cc1ccccc1 | -17.8% | -13.9% | 13.1% | i | i | / | / | /
Cc1cnc(CN(C)C(=O)CC(c2ccccc2)c2ccc3c(c2)OCO3)[nH]1 (centres undefined) | -31.1% | -27.1% | -15.4% | -14.7% | i | / | / | /
Cc1ccc(NC(=O)c2ncn(-c3ccccc3)n2)cc1Cl | / | / | / | / | / | 15.7% | 12.9% | ?
COCCNC(=O)c1cc(-c2ccccc2C(F)(F)F)nc2c1cnn2C | -4.7% | -10.5% | / | / | / | / | / | /
CC(=O)Nc1cccc(C(=O)NCCn2ccn3nc(-c4ccc(C)cc4C)cc3c2=O)c1 | ? | 39.8µM* | -18.5% | i | 5.01µM* | 31.2% | ? | 9.89µM*
COc1ccccc1CNC(=O)C1CCN(c2cc(C(F)(F)F)ncn2)CC1 | -27.1% | ? | -10.4% | 1.1% | i | / | / | /
COc1ccc(CCC(=O)N2CCC(Cc3nncn3-c3ccccc3)C2)cc1 (centres undefined) | -16.2% | -6.2% | / | 1.7% | / | / | / | /
O=C(N[C@@H]1CN(Cc2ccc(F)cc2Cl)C[C@H]1CO)C1CCC1 | -7.5% | -2.3% | 4.7% | -1.0% | i | / | / | /
COCCN1CCCCCC(O)c2cc(C(=O)NCc3cc(OC)ccc3OC)ccc21 (centres undefined) | ? | ? | -5.7% | i | i | / | / | /
C[S+](=O)([O-])CCn1ncc2cc(OCc3cccc(-c4cccc(O)c4)c3)ccc21 | ? | 70.8µM* | ? | 5.0%[88.5 µM] | 3.98µM* | 24.7%[49.3 µM] | 15.5%[49.3 µM] | ?
CCC(=O)Nc1cnc(-c2ccc(C)cc2)nc1 | 1.9% | 11.1% | ? | 3.5% | 3.16µM* | ? | ? | 8.81µM*
COc1ccc(-c2ccc3ncc(Nc4ccc(C(N)=O)cc4)n3n2)cn1 | ? | ? | -1.8%[70.6 µM] | ? | i | / | / | /
COc1cccc(C(=O)Nc2ccc(-c3nc4ccccc4s3)cc2Cl)c1 | / | / | / | / | / | 14.1% | 8.6% | -1.1%
O=c1ccc(-c2cc(-c3cccc(N4CCOCC4)c3)cn3cncc23)c[nH]1 | ? | -16.1%[172 µM] | -2.3%[70.6 µM] | i | i | / | / | /
CCc1ccc2nc(N3CCC(C(=O)O)CC3)sc2c1 | / | / | / | / | / | 2.48µM* | 0.07µM* | 0.0351µM*
N#Cc1cccc(C(=O)N2CCC3(CCC3N3CCOCC3)CC2)c1 (centres undefined) | -17.8% | -0.3% | / | ? | / | / | / | /
Cc1cccc(NC(=O)c2ccc(-c3ccccc3)s2)c1 | / | / | / | / | / | 24.9% | 16.7% | 2.79µM*
COc1ccc(-c2cc(=O)c3cc(OCC(=O)OC(C)C)ccc3o2)cc1 | / | / | / | / | / | ? | ? | 3.94µM*
COc1cccc(-c2cn3ncsc3n2)c1 | / | / | / | / | / | 21.6% | 15.8% | ?
SMILES | NIH3T3 tox | HEK cytotox | NPR1 antag | GPT2 inhibitor | FLuc inh-1 | FLuc SDR -ATP | FLuc SDR ATP | FLuc inh-2
Cn1ncc2c(C(=O)NCCc3ccc(Cl)cc3)cc(-c3ccc(Cl)cc3)nc21 | ? | -17.9% | / | -13.4% | / | / | / | /
CC(C)COc1ccc(C(=O)Nc2onc3c2CCCC3)cc1 | / | / | / | / | / | 27.8% | ? | 1.97µM*
COc1cccc(OCc2nc3ccccc3n2Cc2ccccc2)c1 | / | / | / | / | / | 12.4% | 9.2% | -15.8%
CC(=O)N1CCC(Cc2noc(-c3ccccc3)n2)C1 (centres undefined) | -12.6% | ? | 4.4% | i | i | / | / | /
CN(C1CCc2nn(CC3CC3)c(=O)n2CC1)S(=O)(=O)c1cccc(F)c1 (centres undefined) | -27.1% | -12.8% | / | i | / | / | / | /
CCC(CC)COC(=O)[C@H](C)N[P@](=O)(OC[C@H]1O[C@@](C#N)(c2ccc3c(N)ncnn23)[C@H](O)[C@@H]1O)Oc1ccccc1 | / | / | / | / | / | 6.7% | 4.7% | -6.1%
